In PubChem BioAssay AID624101 (Broad Institute, 2012):
Out of some 70,000 compounds screened, about 120 (0.17%) were called active. The list comes from a sample in which actives are over-represented; it also holds similar structures and randomly drawn compounds. A number with no mark means an inactive call. Cut-off read from the data, not from the text of the source: active = inhibition above about 34%; inconclusive = no clear call, values can overlap the other calls; inactive = below about 11%.

Each molecule was assayed against Isocitrate dehydrogenase [NADP] cytoplasmic (Homo sapiens) (UniProt O75874) (assay: PubChem AID 624101). Settings: IDH1 R132H reductase, diaphorase/resazurin fluorescence, 60 min; at 10 µM; stronger effect = higher value.
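Note: 0% = DMSO and 100% = no enzyme.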

Isocitrate dehydrogenase [NADP] cytoplasmic (Homo sapiens), sequence (O75874 whole entry R132H): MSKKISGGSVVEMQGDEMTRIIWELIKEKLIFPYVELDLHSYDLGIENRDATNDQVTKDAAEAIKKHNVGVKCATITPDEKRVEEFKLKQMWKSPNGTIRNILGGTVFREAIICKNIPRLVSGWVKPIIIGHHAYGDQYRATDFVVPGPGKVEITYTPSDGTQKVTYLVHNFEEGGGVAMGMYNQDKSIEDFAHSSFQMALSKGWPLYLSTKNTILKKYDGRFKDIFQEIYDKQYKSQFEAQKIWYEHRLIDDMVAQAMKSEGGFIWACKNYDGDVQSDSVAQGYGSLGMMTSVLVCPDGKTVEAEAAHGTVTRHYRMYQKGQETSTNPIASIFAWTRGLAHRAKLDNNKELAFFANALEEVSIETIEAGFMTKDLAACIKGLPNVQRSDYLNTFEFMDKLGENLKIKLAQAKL

Structure (SMILES) | inhibition [%]
CO[C@@H]1CN(C)C(=O)c2ccc(NS(=O)(=O)c3cccc(C)c3)cc2OC[C@@H](C)NC[C@H]1C | -0.0525
CO[C@@H]1CN(C)C(=O)c2cc(NS(=O)(=O)CC(F)(F)F)ccc2OC[C@@H](C)N(Cc2ccccn2)C[C@H]1C | 0.0375
C[C@H](O)C#Cc1ccc2c(c1)O[C@H](CN(C)Cc1ccccn1)[C@H](C)CN([C@H](C)CO)S2(=O)=O | 1.79
CN1CCN(C(=O)C[C@@H]2C[C@H]3c4cc(NC(=O)NC5CCCC5)ccc4O[C@H]3[C@H](CO)O2)CC1 | -0.193
O=C(Nc1cccc(Cl)c1)N[C@H]1CC[C@H](CCNC(=O)C2CCOCC2)O[C@H]1CO | 0.082
C[C@@H]1CN([C@@H](C)CO)C(=O)Cc2cc(NC(=O)CCCCCC(=O)Nc3ccccc3N)ccc2O[C@H]1CN(C)C(=O)Nc1ccc(C(F)(F)F)cc1 | 0.304
CO[C@@H]1CN(C)C(=O)c2cc(NS(=O)(=O)c3ccccc3C)ccc2OC[C@@H](C)N(S(C)(=O)=O)C[C@@H]1C | -0.22
C[C@@H]1CN([C@@H](C)CO)C(=O)c2cc(-c3ccccc3F)cnc2O[C@H]1CN(C)C(=O)C1CC1 | 0.564
CO[C@@H]1CN(C)C(=O)c2ccc(NS(C)(=O)=O)cc2OC[C@H](C)N(C(=O)C2CC2)C[C@H]1C | -0.15
O=C(NCC[C@@H]1CC[C@H](NC(=O)C2CC2)[C@@H](CO)O1)c1cc(Cl)cc(Cl)c1 | 0.406
O=C(N[C@@H]1CC[C@@H](CCn2cc(-c3ccccn3)nn2)O[C@@H]1CO)c1ccccc1 | 0.105
O=C(C[C@H]1CC[C@@H](NC(=O)Nc2ccc(F)cc2)[C@@H](CO)O1)NCCN1CCCC1 | -0.0445
CN(C)CC(=O)Nc1ccc2c(c1)[C@H]1C[C@H](CC(=O)NCc3ccccc3)O[C@@H](CO)[C@H]1O2 | -0.369
O=C(N[C@H]1CC[C@@H](CCNS(=O)(=O)c2ccccc2)O[C@H]1CO)c1cccnc1 | -0.222
O=C(C[C@@H]1C[C@@H]2c3cc(NC(=O)C4CCOCC4)ccc3O[C@@H]2[C@H](CO)O1)NCc1ccncc1 | -0.106
CC(=O)N[C@H]1CC[C@H](CCNC(=O)C2CC2)O[C@H]1CO | 0.591
COCC(=O)Nc1ccc2c(c1)OC[C@H](C)N(C(=O)COC)C[C@@H](C)[C@H](OC)CN(C)C2=O | -0.0515
O=C(Nc1ccc2c(c1)[C@@H]1C[C@H](CC(=O)N3CCOCC3)O[C@@H](CO)[C@@H]1O2)C1CCOCC1 | -1
O=C(N[C@H]1CC[C@H](CCNS(=O)(=O)c2ccc(F)cc2)O[C@H]1CO)C1CCC1 | -0.096
CCC(=O)N(C)C[C@H]1Oc2cc(C#CCC(C)C)ccc2S(=O)(=O)N([C@H](C)CO)C[C@H]1C | -0.831
CCCNC(=O)C[C@H]1C[C@@H]2c3cc(NC(=O)C4CCOCC4)ccc3O[C@@H]2[C@H](CO)O1 | 0.074
COc1ccc(NC(=O)N[C@H]2CC[C@H](CCn3cc(-c4ccccc4F)nn3)O[C@H]2CO)cc1 | -0.29
COc1cccc(-c2ccc3c(c2)O[C@H](CN(C)C(=O)C2CCOCC2)[C@H](C)CN([C@H](C)CO)S3(=O)=O)c1 | -1.58
Cc1noc(C)c1S(=O)(=O)Nc1ccc2c(c1)C(=O)N([C@H](C)CO)C[C@H](C)[C@H](CN(C)S(C)(=O)=O)OCCCC[C@H](C)O2 | 2.45
CO[C@H]1CN(C)C(=O)c2cc(NS(=O)(=O)c3ccc(C)cc3)ccc2OC[C@H](C)NC[C@H]1C | 0.218
CO[C@H]1CN(C)C(=O)c2cc(NC(C)=O)ccc2OC[C@H](C)N(C(=O)C2CC2)C[C@H]1C | -0.354

Structure (SMILES) | inhibition [%]
COCC(=O)Nc1ccc2c(c1)C(=O)N(C)C[C@@H](OC)[C@@H](C)CN(C(=O)c1ccccc1)[C@@H](C)CO2 | 0.0325
COc1ccccc1-c1cn(CC[C@H]2CC[C@H](NC(=O)Cc3ccccn3)[C@H](CO)O2)nn1 | 0.087
CO[C@@H]1CN(C)C(=O)c2ccc(NC(=O)C3CCCC3)cc2OC[C@H](C)NC[C@@H]1C | -0.326
CO[C@@H]1CN(C)C(=O)c2ccc(NC(C)=O)cc2OC[C@@H](C)N(Cc2ccc(-c3ccccn3)cc2)C[C@H]1C | -0.357
C[C@H](CO)N1C[C@H](C)[C@H](CN(C)C(=O)C2CCOCC2)Oc2ncc(-c3ccccc3)cc2C1=O | 0.163
Cc1ccc(S(=O)(=O)N[C@H]2CC[C@H](CC(=O)O)O[C@H]2CO)cc1 | -0.244
CCC(=O)N(C)C[C@@H]1Oc2ncc(-c3ccccc3OC)cc2C(=O)N([C@@H](C)CO)C[C@@H]1C | -0.321
O=C(C[C@@H]1C=C[C@H](NC(=O)c2ccc3c(c2)OCO3)[C@H](CO)O1)NCc1ccc(Oc2ccccc2)cc1 | -0.347
CO[C@H]1CC[C@@H]2CCOc3c(C#N)cccc3C(=O)N(C)CCCC(=O)N(C)C[C@@H]1O2 | -0.199
CN1CCN(C(=O)C[C@H]2C[C@@H]3c4cc(NC(=O)NC5CCCC5)ccc4O[C@@H]3[C@@H](CO)O2)CC1 | 0.0955
Cc1ccc(S(=O)(=O)N[C@@H]2CC[C@H](CCn3cc(C4(O)CCCC4)nn3)O[C@H]2CO)cc1 | 0.172
CO[C@H]1CN(C)C(=O)c2cc(NS(=O)(=O)CC(F)(F)F)ccc2OC[C@@H](C)N(Cc2nccs2)C[C@@H]1C | 0.457
CN(C)CCCNC(=O)C[C@@H]1C=C[C@H](NC(=O)c2ccccc2F)[C@H](CO)O1 | 0.626
CO[C@H]1CN(C)C(=O)c2ccc(NC(=O)C3CC3)cc2OC[C@@H](C)N(C(=O)c2ccccn2)C[C@@H]1C | 0.315
O=C(N[C@H]1CC[C@@H](CCNS(=O)(=O)c2cccc(Cl)c2)O[C@@H]1CO)c1ccccc1 | -0.277
O=C(NCC[C@H]1CC[C@@H](NC(=O)C2CCCC2)[C@@H](CO)O1)c1cc(Cl)cc(Cl)c1 | -0.187
O=C(C[C@@H]1CC[C@H](NS(=O)(=O)c2cccc(F)c2)[C@H](CO)O1)N1CCCCC1 | 0.0905
Cc1ccc(S(=O)(=O)NCC[C@H]2CC[C@@H](NC(=O)C3CCOCC3)[C@@H](CO)O2)cc1 | 0.168
O=C(N[C@H]1CC[C@H](CCn2cc(C3(O)CCCC3)nn2)O[C@H]1CO)C1CC1 | -0.0085
CO[C@@H]1CN(C)C(=O)c2cc(NC(=O)C3CC3)ccc2OC[C@@H](C)N(Cc2ccc(F)cc2)C[C@@H]1C | -0.084
O=C(Cc1ccncc1)NCC[C@H]1CC[C@@H](NC(=O)Nc2ccc(Cl)cc2)[C@@H](CO)O1 | 0.092
CO[C@@H]1CN(C)C(=O)c2cc(NC(=O)C3CCOCC3)ccc2OC[C@H](C)N(Cc2cccnc2)C[C@H]1C | -0.057
CO[C@@H](CN(C)C(=O)c1cnccn1)[C@H](C)CN([C@H](C)CO)S(=O)(=O)c1ccc(C)cc1 | 0.027
CCS(=O)(=O)N[C@@H]1CC[C@@H](CC(=O)NCC2CC2)O[C@H]1CO | -0.0912
CO[C@H]1CN(C)C(=O)c2cc(NC(=O)C3CC3)ccc2OC[C@H](C)N(C(=O)CN(C)C)C[C@H]1C | 0.155
O=C(C[C@@H]1C=C[C@@H](NC(=O)c2ccccc2)[C@H](CO)O1)NCCc1ccncc1 | 0.0765

Structure (SMILES) | inhibition [%]
C[C@@H]1CN([C@H](C)CO)C(=O)c2cc(Br)cnc2O[C@@H]1CN(C)C(=O)Nc1ccc(F)cc1 | 0.064
CCC(=O)Nc1ccc2c(c1)C(=O)N(C)C[C@@H](OC)[C@H](C)CN(Cc1ccccc1C(=O)O)[C@@H](C)CO2 | -0.502
O=C(NCC[C@@H]1CC[C@H](NS(=O)(=O)c2cccc(F)c2)[C@H](CO)O1)c1cnccn1 | -0.0355
C[C@H]1CN([C@@H](C)CO)C(=O)c2cc(-c3ccccc3F)cnc2O[C@H]1CN(C)C(=O)C1CCOCC1 | 0.288
O=C(N[C@H]1CC[C@@H](CCNS(=O)(=O)c2ccc(F)cc2)O[C@@H]1CO)c1ccccn1 | 0.234
O=C(C[C@@H]1C[C@H]2c3cc(NC(=O)Nc4ccccc4F)ccc3O[C@H]2[C@@H](CO)O1)NC1CCCCC1 | -0.261
C[C@@H]1CN([C@@H](C)CO)S(=O)(=O)c2ccc(C#Cc3ccncc3)cc2O[C@@H]1CN(C)S(=O)(=O)c1ccccc1 | -0.653
CCC(=O)Nc1ccc2c(c1)C(=O)N(C)C[C@H](OC)[C@H](C)CN(C(=O)C1CCC1)[C@@H](C)CO2 | 0.203
O=S(=O)(N[C@@H]1CC[C@H](CCn2cc(C3(O)CCCC3)nn2)O[C@@H]1CO)c1ccc(Cl)cc1 | 0.461
CC(C)NC(=O)N[C@H]1CC[C@@H](CC(=O)NCc2ccc(Oc3ccccc3)cc2)O[C@@H]1CO | -0.181
CO[C@@H]1CN(C)C(=O)c2ccc(NS(=O)(=O)c3cccc(Cl)c3)cc2OC[C@H](C)NC[C@H]1C | -0.827
O=C(C[C@H]1C[C@@H]2c3cc(NC(=O)CC4CC4)ccc3O[C@@H]2[C@H](CO)O1)NCc1cccnc1 | -0.193
CO[C@@H]1CN(C)C(=O)c2ccc(NC(=O)c3ccc(F)cc3)cc2OC[C@H](C)N(C)C[C@H]1C | 0.002
CCCc1cn(CC[C@@H]2CC[C@@H](NS(=O)(=O)c3ccccc3Cl)[C@@H](CO)O2)nn1 | -0.18
O=C(C[C@H]1C=C[C@H](NC(=O)CC2CC2)[C@H](CO)O1)NCc1ccc(Cl)cc1 | -0.172
CNC[C@H]1Oc2cc(C#Cc3ccccc3)ccc2S(=O)(=O)N([C@@H](C)CO)C[C@@H]1C | 4.92
Cc1ccc(-c2cnc3c(c2)C(=O)N([C@@H](C)CO)C[C@H](C)[C@H](CN(C)C(=O)c2cccnc2)O3)cc1 | -1.23
COCC(=O)N(C)C[C@H]1Oc2cc(C#CC3CCCC3)ccc2S(=O)(=O)N([C@H](C)CO)C[C@@H]1C | -1.42
COc1ccccc1-c1cnc2c(c1)C(=O)N([C@@H](C)CO)C[C@H](C)[C@@H](CN(C)C(C)=O)O2 | -1.01
COCC(=O)Nc1ccc2c(c1)[C@H]1C[C@H](CC(=O)OC)O[C@@H](CO)[C@H]1O2 | -0.0115
C[C@H](NC(=O)C[C@@H]1CC[C@@H](NC(=O)Cc2ccccn2)[C@@H](CO)O1)c1ccccc1 | 0.0085
CO[C@H]1CN(C)C(=O)c2cc(NC(=O)Nc3ccccc3)ccc2OC[C@@H](C)N(C(=O)Nc2c(C)noc2C)C[C@@H]1C | -0.138
CO[C@@H]1CN(C)C(=O)c2ccc(NC(=O)C3CC3)cc2OC[C@H](C)N(C(=O)c2ccccc2)C[C@@H]1C | 0.146
O=C(N[C@H]1CC[C@@H](CCNS(=O)(=O)c2ccccc2)O[C@@H]1CO)c1cnccn1 | -0.078
CO[C@H]1CN(C)C(=O)c2ccc(NC(=O)C3CCC3)cc2OC[C@@H](C)N(Cc2ccccn2)C[C@H]1C | 0.331
